# Measurements as given in PubChem BioAssay AID1362 (SRMLSC, 2008).
# The whole screen tested about 190,000 compounds, of which about 4,000 (2.1%) were called active. No stated cut-off is given here; in the data, active means inhibition above about 58%; inactive means the rest, inconclusive results apart; tested in S. cerevisiae. Only a selection was taken, and actives are over-represented in it overall.
# Assay: growth inhibition of WT strain, primary screen, mitochondrial fusion inhibitor project, WT and mutant strains, chemical genetic (AID 1362)
# Conditions: mitochondrial fusion phenotypic screen, at 10 µM
# [1] = WT strain, growth inhibition, stronger effect = higher value
Compound,inhibition [1],inhibition (mutant strain inhibition)
CC(C(=O)Nc1ccc(Cl)cc1Cl)N1CC=C(c2ccccc2)CC1 (stereo not given),70.9% (active),1.22%
CC1=CC(=Cc2sc3ccccc3[n+]2C)C=C(C)O1,65.7% (active),63.1%
CCCOC(=O)C1C2c3ccccc3C(c3ccccc32)C1C(=O)O (stereo not given),-5.35% (inactive),-6.76%
COc1ccccc1N=Nc1c(O)[nH]c(=S)[nH]c1=O,4.7% (inactive),1.05%
O=C(CCN1CCCCC1)NCC(=O)Nc1ccc(Br)cc1C(=O)c1ccccc1,7.53% (inactive),1.33%
O=C(OCCN1CCOCC1)C1(c2ccccc2)CCCC1,8.37% (inactive),10.3%
CC(c1ccccc1)(c1ccccc1)c1ccncc1,26.6% (inactive),19.3%
O=C(CN1CCCCC1)Nc1ccc(Br)cc1C(=O)c1ccccc1Cl,74.3% (active),9.62%
COP(=O)(NS(=O)(=O)c1ccccc1)OC,-9.16% (inactive),-1.53%
COP(=O)(OC)C(NC(=O)c1ccc(C)cc1)C(Cl)(Cl)Cl (stereo not given),3.22% (inactive),7.65%
CN1CCN(C(=S)SCC(=O)Nc2ccc(Cl)cc2C(=O)c2ccccc2)CC1,7.01% (inactive),6.59%
O=C(COC(=O)c1ccccc1)Nc1ccc(Cl)cc1C(=O)c1ccccc1,16.3% (inactive),10.6%
Cc1cc(C=C2C(=O)NC(=O)NC2=O)c(C)n1-c1ccncc1,-0.16% (inactive),-6.83%
CCOC(=O)C1(CCc2ccccc2)CCN(Cc2ccco2)CC1,12.8% (inactive),4.98%
O=C(Cn1c(=O)n(CC2CS2)c2ccccc21)N1CCCCC1 (stereo not given),0.43% (inactive),-0.1%
